Measured potencies and affinities stand elsewhere. Records with an inconclusive call do not appear.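 The calls were made as follows: active = samples whose fitted half-maximal inhibition concentration is no more than ten times the top valid dose tested; inconclusive = flat response between -70 and -30, or invalid curve fit; inactive = flat within 30 of zero, potency above limit, or signal rising.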
biological target: Trypsin (Sus scrofa) (UniProt P00761); experiment: porcine trypsin inhibitors, dose response, selectivity assay for Rce1 protease inhibitor project, biochemical, quenched peptide fluorescence, cherry-pick (AID 488789); conditions: quenched peptide cleavage fluorescence; series mostly up to 10 µM; activity change, negative = inhibition: at the top concentration;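 also: more negative means stronger trypsin inhibition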
Sequence (P00761 whole entry, looked up): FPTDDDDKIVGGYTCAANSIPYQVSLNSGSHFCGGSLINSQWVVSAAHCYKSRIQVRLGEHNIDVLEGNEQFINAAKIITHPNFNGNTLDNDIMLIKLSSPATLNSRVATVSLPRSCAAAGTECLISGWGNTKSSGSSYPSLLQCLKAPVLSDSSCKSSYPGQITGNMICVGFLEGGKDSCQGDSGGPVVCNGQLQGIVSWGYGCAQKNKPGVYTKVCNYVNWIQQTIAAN

Activity change, negative = inhibition, inactive:
OC1CCN(C(c2ccc3ncccc3c2)c2nnnn2C2CCCCC2)CC1 (configuration not stated) -1.46%, COc1ccc(C2Nc3ccccc3C(=O)N2Cc2ccccc2)cc1COc1ccccn1 (configuration not stated) -12.8%, CCc1ccc(Nc2n[n+](-c3ccccc3)c(/C=C/c3ccccc3)s2)cc1 7.2%, CCn1nc(C)cc1C(=O)NC1CC(C)(C)Cc2c1cnn2-c1cccc(F)c1 (configuration not stated) 18.9%, O=C(Nc1ccc2c(c1)CCC2)c1ccccc1Br 5.5%, COc1cccc2sc3ccc(C#CC4(O)CCCCC4)cc3c(=O)c12 6.34%, O=C(CN1CCC(NC(=O)c2ccc(Br)cc2)CC1)NCc1cccs1 5.08%, O=C(CN(C1CCCCC1)C1CCCCC1)N1CCc2ccccc2C1 6.13%, Cc1cc(C)n(Cc2ccc(NC(=O)c3ccc(COc4ccccc4Br)cc3)cc2)n1 1.54%, N/C(Cc1ccc([N+](=O)[O-])cc1)=N\OC(=O)c1ccc2ccccc2c1 17.9%, O=C(O)c1ccc(N/N=C/c2ccc(-c3ccccc3Cl)o2)cc1 0.708%, CCOC(=O)C[n+]1ccc2c([nH]c3ccccc32)c1C -8.14%, CCCCOc1ccc(-c2cc(C(F)(F)F)c(C#N)c(SCC(=O)O)n2)cc1 40.4%, CCOC(=O)C1CCCN(C(=O)CCn2nnnc2CN2CCOCC2)C1 (configuration not stated) 21%, COc1ccc(C2/C=C\CN(C(=O)c3ccc(C)cc3)[C@H](Cc3ccccc3)C(=O)N2Cc2ccc(F)cc2)cc1 (some centres not stated) 6.08%, CC1(c2nnc(-c3cccc(Cl)c3)o2)CC(c2cccc(F)c2)=NO1 (configuration not stated) 5.97%, Cc1ccc(-c2nc(CN3CCCCC3)cc(CN3CCCCC3)c2O)cc1 -10.6%, COc1cccc(C(=O)Nc2nnc(SCC(=O)NC3CCCC3)s2)c1 -6.24%, COc1ccc(CC(=O)OCC(=O)Nc2ccc(Br)cc2)cc1 11.8%, O=S(=O)(c1ccccc1)c1nc(-c2ccco2)oc1N1CCCCC1 3.48%, COC(C[C@H](O)C[C@H](O)[C@@H](C)OCc1ccccc1)OC 4.45%, CC(C)C(NC(=O)c1ccco1)C(=O)NCC(c1ccco1)N1CCCCC1 (configuration not stated) 7.33%, CN1c2ccc(C=O)c3c(C=O)ccc(c23)N(C)C1(C)C 7.96%, O=C(c1cnc(Cl)c(Cl)c1)N1CCC(Cc2ccccc2)CC1 5.08%, COc1ccc(C(CNC(=O)COc2cc(C)c(Cl)c(C)c2)N2CCCCC2)cc1 (configuration not stated) 3.11%, COc1ccc2cc(C(=O)C3CCCN(C(=O)c4cc(=O)n(C)c(=O)n4C)C3)ccc2c1 (configuration not stated) -7.43%, NC(=O)CSC1=Nc2ccccc2C2=NC(c3ccccc3)C(=O)N12 (configuration not stated) -14.2%, Cc1nc(N2CCOCC2)c2c(C)c(C(=O)Nc3ccccc3C(F)(F)F)sc2n1 -6.97%, C/C(Cl)=C\Cn1c(O)c(N=NC(N)=S)c2cc(Br)ccc21 4.97%, Cc1ccc(Nc2nc(-c3ccc(S(=O)(=O)N4CCOCC4)cc3)cs2)cc1Cl 3.37%, O=C1C(=O)N(C/C=C/c2ccccc2)c2ccccc21 12%, CCOC(=O)c1cc2c(=O)[nH]ccc2nc1C 65.8%, Cc1cc2cc(C#N)c(NCCNC(=S)NCCCN3CCOCC3)nc2cc1C -4.36%, COCCCNC(=S)NCCNc1nc2cc(C)cc(C)c2cc1C#N 1.37%, COc1ccc(C2c3c(ncn(CCN4CCOCC4)c3=N)Oc3ccc4ccccc4c32)cc1 (configuration not stated) 3.44%, COC(=O)Cn1c(CCC(=O)O)ccc1-c1ccccc1 -7.92%, CCNC(=S)NNC(=O)CCn1cc(C)cn1 -2.65%
